Source: PubChem BioAssay (NCATS)
Values joined by “and” are separate entries in the source; they are usually repeats but may differ in a detail not shown here. Equal values may be shown once. Records with an inconclusive call do not appear. Entries that show only a call come without a potency. Active and inactive are the calls of the source. Calls follow the shape of the dose curve; as a rule, active = well fitted curve in the direction sought with a large enough effect; inconclusive = small, poorly fitted or top-dose-only effect, or another doubt; inactive = no such curve, though single readings can be large; an effect the other way counts as inactive or inconclusive.

test: qHTS of pediatric cancer cell lines to identify multiple opportunities for drug repurposing: Primary screen for MG 63 (6-TG R) cells (AID 1347105); details: MG 63 (6-TG R) viability, CellTiter-Glo, 48 h; series mostly up to 46 µM; also: nearly all actives have a fitted effect of over 50% in size
Summary of the method: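 Luminescence from CellTiter-Glo served as readout of metabolically active cells after 48 h compound exposure. Titrations: MIPE 11-point, from 0.78 nM; NPC 8-point, from 0.59 nM (final). Concentration-response curves came straight from the primary screen.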

Row | Compound | Potency
1 | CCN[C@H]1C[C@H](C)S(=O)(=O)c2sc(S(N)(=O)=O)cc21 | inactive
2 | NC(=O)N1c2ccccc2CC(=O)c2ccccc21 | inactive
3 | COc1ccccc1OCC(O)COC(N)=O (stereo unspecified) | inactive
4 | Cc1onc(-c2ccccc2Cl)c1C(=O)N[C@@H]1C(=O)N2[C@@H]1SC(C)(C)[C@@H]2C(=O)O | inactive
5 | CCN(CC)CCn1c(=O)c(Cc2ccc(OC)cc2)nc2ccccc21 | inactive
6 | Cc1cccc(Nc2ccncc2S(=O)(=O)NC(=O)NC(C)C)c1 | inactive
7 | NC(N)=NC(N)=NCCc1ccccc1 | inactive
8 | COc1ncnc(NS(=O)(=O)c2ccc(N)cc2)c1OC | inactive
9 | CC(C)C1CCC(C(=O)N[C@H](Cc2ccccc2)C(=O)O)CC1 (stereo partly specified) | inactive
10 | CCOCC(O)COc1ccc(NC(=O)CC[S+](C)C)cc1 (stereo unspecified) | inactive

test: qHTS of pediatric cancer cell lines to identify multiple opportunities for drug repurposing: Primary screen for control Hh wild type fibroblast cells (AID 1347106); details: Hh wild-type fibroblast viability, CellTiter-Glo luminescence, 48 h; series mostly up to 46 µM; also: nearly all actives have a fitted effect of over 55% in size; also: potency is read from the fitted curve at half-maximal effect
Summary of the method: (§1)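 Cells (500-1,000/well) in growth media were settled 5 h at 37 degrees C, then given compounds for 48 h. Viability was read as CellTiter-Glo luminescence. Primary runs used MIPE at 11 points (0.78 nM-46 µM) and NPC at 8 points (0.59 nM-46 µM); follow-ups used 11 points.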

Row | Compound | Potency
11 | O=C(O)c1cn(C2CC2)c2cc(N3CCNCC3)c(F)cc2c1=O | inactive
12 | OCc1ccc(-c2nn(Cc3ccccc3)c3ccccc23)o1 | inactive
13 | COC(c1ccccc1)(c1ccccc1)[C@H](Oc1nc(C)cc(C)n1)C(=O)O | inactive
14 | CN(C)c1ccc(C(=C2C=CC(=[N+](C)C)C=C2)c2ccc(N(C)C)cc2)cc1 | 8.41 µM (active) and 2.64 µM (active)
15 | CN(CCOc1ccc(CC2SC(=O)NC2=O)cc1)c1ccccn1 (stereo unspecified) | inactive
16 | S=P(N1CC1)(N1CC1)N1CC1 | inactive
17 | CCc1c2c(nc3ccc(OC(=O)N4CCC(N5CCCCC5)CC4)cc13)-c1cc3c(c(=O)n1C2)COC(=O)[C@]3(O)CC | inactive
18 | CCn1cc(C(=O)O)c(=O)c2cc(F)c(N3CCNCC3)nc21 | inactive
19 | C[C@@H]1CN(c2c(F)c(N)c3c(=O)c(C(=O)O)cn(C4CC4)c3c2F)C[C@H](C)N1 | inactive
20 | CO[C@@]12[C@H](COC(N)=O)C3=C(C(=O)C(C)=C(N)C3=O)N1C[C@@H]1N[C@@H]12 | inactive
21 | C#CCN[C@@H]1CCc2ccccc21 | inactive
22 | NCCCC(O)(P(=O)(O)O)P(=O)(O)O | inactive
23 | O=C(O)c1cc(=O)[nH]c(=O)[nH]1 | inactive
24 | CCOC(=O)c1ccc(OC(=O)CCCCCN=C(N)N)cc1 | inactive
25 | Cc1oc(=O)oc1CN1CCN(c2cc3c(cc2F)c(=O)c(C(=O)O)c2n3C(C)S2)CC1 (stereo unspecified) | inactive
26 | O=C(N[C@H](CO)[C@H](O)c1ccc([N+](=O)[O-])cc1)C(Cl)Cl | inactive
27 | NC(=O)c1cccc(N)c1 | inactive
28 | O=C(O)CCn1c2c(c3ccccc31)C[C@H](NS(=O)(=O)c1ccc(F)cc1)CC2 | inactive
29 | N[C@@H](C(=O)N[C@@H]1C(=O)N2C(C(=O)O)=C(Cl)CS[C@H]12)c1ccccc1 | inactive

Row | Compound | Potency
30 | CC(C)NCC(O)c1ccc(NS(C)(=O)=O)cc1 (stereo unspecified) | inactive
31 | COc1ccc2c(c1)c(CC(=O)OCC(=O)O)c(C)n2C(=O)c1ccc(Cl)cc1 | inactive
32 | CCCCc1oc2ccc(NS(C)(=O)=O)cc2c1C(=O)c1ccc(OCCCN(CCCC)CCCC)cc1 | inactive
33 | Cc1noc(NS(=O)(=O)c2ccc(N)cc2)c1C | inactive
34 | Cc1ncc([N+](=O)[O-])n1CCO | inactive
35 | CCN(C)C(=O)Oc1cccc([C@H](C)N(C)C)c1 | inactive
36 | CCN[C@H]1C[C@H](C)S(=O)(=O)c2sc(S(N)(=O)=O)cc21 | inactive
37 | NC(=O)N1c2ccccc2CC(=O)c2ccccc21 | inactive
38 | CCCCS(=N)(=O)CCC(N)C(=O)O (stereo unspecified) | inactive
39 | COc1ccccc1OCC(O)COC(N)=O (stereo unspecified) | inactive
40 | Cc1onc(-c2ccccc2Cl)c1C(=O)N[C@@H]1C(=O)N2[C@@H]1SC(C)(C)[C@@H]2C(=O)O | inactive
41 | CCN(CC)CCn1c(=O)c(Cc2ccc(OC)cc2)nc2ccccc21 | inactive
42 | Cc1cccc(Nc2ccncc2S(=O)(=O)NC(=O)NC(C)C)c1 | inactive
43 | NC(N)=NC(N)=NCCc1ccccc1 | inactive
44 | O=P(O)(O)C(O)(Cc1cccnc1)P(=O)(O)O | inactive
45 | COc1ncnc(NS(=O)(=O)c2ccc(N)cc2)c1OC | inactive
46 | CC(C)C1CCC(C(=O)N[C@H](Cc2ccccc2)C(=O)O)CC1 (stereo partly specified) | inactive
47 | CCOCC(O)COc1ccc(NC(=O)CC[S+](C)C)cc1 (stereo unspecified) | inactive

test: qHTS of pediatric cancer cell lines to identify multiple opportunities for drug repurposing: Primary screen for Rh30 cells (AID 1347107); details: Rh30 rhabdomyosarcoma viability, CellTiter-Glo luminescence, 48 h; series mostly up to 46 µM; also: nearly all actives have a fitted effect of over 75% in size; also: potency is read from the fitted curve at half-maximal effect
Summary of the method: as §1

Row | Compound | Potency
48 | O=C(O)c1cn(C2CC2)c2cc(N3CCNCC3)c(F)cc2c1=O | inactive
49 | OCc1ccc(-c2nn(Cc3ccccc3)c3ccccc23)o1 | inactive
50 | COC(c1ccccc1)(c1ccccc1)[C@H](Oc1nc(C)cc(C)n1)C(=O)O | inactive
51 | CN(C)c1ccc(C(=C2C=CC(=[N+](C)C)C=C2)c2ccc(N(C)C)cc2)cc1 | 11.9 µM (active) and 5.9 µM (active)
52 | CN(CCOc1ccc(CC2SC(=O)NC2=O)cc1)c1ccccn1 (stereo unspecified) | inactive
53 | S=P(N1CC1)(N1CC1)N1CC1 | inactive
54 | CCn1cc(C(=O)O)c(=O)c2cc(F)c(N3CCNCC3)nc21 | inactive
55 | C[C@@H]1CN(c2c(F)c(N)c3c(=O)c(C(=O)O)cn(C4CC4)c3c2F)C[C@H](C)N1 | inactive
56 | C#CCN[C@@H]1CCc2ccccc21 | inactive
57 | NCCCC(O)(P(=O)(O)O)P(=O)(O)O | inactive
58 | O=C(O)c1cc(=O)[nH]c(=O)[nH]1 | inactive
59 | CCOC(=O)c1ccc(OC(=O)CCCCCN=C(N)N)cc1 | inactive
60 | Cc1oc(=O)oc1CN1CCN(c2cc3c(cc2F)c(=O)c(C(=O)O)c2n3C(C)S2)CC1 (stereo unspecified) | inactive
61 | O=C(N[C@H](CO)[C@H](O)c1ccc([N+](=O)[O-])cc1)C(Cl)Cl | inactive
62 | NC(=O)c1cccc(N)c1 | inactive
63 | O=C(O)CCn1c2c(c3ccccc31)C[C@H](NS(=O)(=O)c1ccc(F)cc1)CC2 | inactive
64 | N[C@@H](C(=O)N[C@@H]1C(=O)N2C(C(=O)O)=C(Cl)CS[C@H]12)c1ccccc1 | inactive

Row | Compound | Potency
65 | CC(C)NCC(O)c1ccc(NS(C)(=O)=O)cc1 (stereo unspecified) | inactive
66 | COc1ccc2c(c1)c(CC(=O)OCC(=O)O)c(C)n2C(=O)c1ccc(Cl)cc1 | inactive
67 | Cc1noc(NS(=O)(=O)c2ccc(N)cc2)c1C | inactive
68 | Cc1ncc([N+](=O)[O-])n1CCO | inactive
69 | CCN(C)C(=O)Oc1cccc([C@H](C)N(C)C)c1 | inactive
70 | CCN[C@H]1C[C@H](C)S(=O)(=O)c2sc(S(N)(=O)=O)cc21 | inactive
71 | NC(=O)N1c2ccccc2CC(=O)c2ccccc21 | inactive
72 | CCCCS(=N)(=O)CCC(N)C(=O)O (stereo unspecified) | inactive
73 | COc1ccccc1OCC(O)COC(N)=O (stereo unspecified) | inactive
74 | Cc1onc(-c2ccccc2Cl)c1C(=O)N[C@@H]1C(=O)N2[C@@H]1SC(C)(C)[C@@H]2C(=O)O | inactive
75 | CCN(CC)CCn1c(=O)c(Cc2ccc(OC)cc2)nc2ccccc21 | inactive
76 | Cc1cccc(Nc2ccncc2S(=O)(=O)NC(=O)NC(C)C)c1 | inactive
77 | NC(N)=NC(N)=NCCc1ccccc1 | inactive
78 | O=P(O)(O)C(O)(Cc1cccnc1)P(=O)(O)O | inactive
79 | COc1ncnc(NS(=O)(=O)c2ccc(N)cc2)c1OC | inactive
80 | CC(C)C1CCC(C(=O)N[C@H](Cc2ccccc2)C(=O)O)CC1 (stereo partly specified) | inactive
81 | CCOCC(O)COc1ccc(NC(=O)CC[S+](C)C)cc1 (stereo unspecified) | inactive
